# Screening data as filed in PubChem BioAssay.
# Rows were chosen to be rich in hits. Some 3.4% of all compounds tested hit in one or more screens of this group.
# GAA850 FXN act: increases GAA850 frataxin promoter reporter activity | HEK293 lucGAA850 FXN promoter luciferase reporter, 24 h; percent of 10 µM SAHA response | activation, % at 6 µM | 360,000 compounds, 0.56% hits;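 active = activation above the average of all compounds screened plus 3 SD, cutoff fixed separately per campaign, cut at about 7.5% in these data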
# Gli-Sufu antag: Gli-Sufu pathway antagonism; inhibition, % at 5 µM; Sufu-KO-LIGHT fibroblasts, Gli luciferase reporter luminescence; 340,000 compounds, 0.74% hits;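 active = inhibition above about 55%, limit read from the data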
# GalR3 antagonist: blocks the human galanin receptor 3; inhibition, % at 3 µM; 360,000 compounds, 0.44% hits; O60755; HEK293 GalR3-CNG cAMP membrane potential fluorescence; galR3 body fused to GalR1 C-terminus; AID 651719;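 active = inhibition above the screen-wide average plus 3 SD, cut at about 13% in these data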;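 note: forskolin and galanin both at EC90 stimulate the cells; cAMP rise reported by CNG channel membrane potential dye signal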
# Target sequence (O60755 1-299 limits assumed): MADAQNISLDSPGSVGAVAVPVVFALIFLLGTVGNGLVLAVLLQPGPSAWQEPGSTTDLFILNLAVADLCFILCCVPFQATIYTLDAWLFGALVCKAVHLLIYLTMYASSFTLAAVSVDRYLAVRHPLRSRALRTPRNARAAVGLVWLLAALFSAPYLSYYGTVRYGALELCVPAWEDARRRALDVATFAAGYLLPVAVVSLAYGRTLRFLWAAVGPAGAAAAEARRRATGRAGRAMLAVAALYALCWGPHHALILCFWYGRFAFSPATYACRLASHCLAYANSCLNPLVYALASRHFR
# COUP-TFII inh: NR2F2 (human) inhibition, primary screen. HEK293T NGFI-A luciferase reporter, luminescence. inhibition, % at 8.6 µM. 370,000 compounds, 0.7% hits. P24468;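 active = inhibition above a per-plate cutoff, mean inhibition of test wells between control levels plus 3 SD, cut at about 38% in these data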;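 note: cells cotransfected with COUP-TFII expression vector driving the NGFI-A reporter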
# H9c2 protect: myocardial damage modulation in H9c2 cells | protection from H2O2 cell death, % at 20 µM | 360,000 compounds, 0.63% hits | H9c2 cardiomyocytes, H2O2 injury protection, ATPLite, 2 h;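 active = compounds giving at least 50% protection of heart cells from peroxide-induced death in the single-dose screen, raw or plate-pattern-corrected value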
# SMARCA2 activ: SMARCA2 function activation, primary screen. MG213 cells, MMTV-luciferase reporter, dexamethasone, overnight. activation, % at 9.1 µM. 370,000 compounds, 1% hits. AID 652017; in the data active = activation above about 7.8%
# SMARCA2 conf: confirmation of SMARCA2 (BRM) function activators; activation, % at 9.1 µM; MG213 cells, MMTV-luciferase with dexamethasone, luminescence, overnight; MG213 cells expressing E1A, Rb sequestered; DMSO wells 0%, reference activator 100%; shares compounds with SMARCA2 activ; 3,500 compounds, 30% hits;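 active = activation above its plate's cutoff, the mean activation of tested wells plus 3 SD, cut at about 7.9% in these data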
# GAL4-VP16 Luc: GAL4-VP16 reporter activation counter-screen; shares compounds with SMARCA2 activ; HEK293 GAL4-VP16 pG5luc reporter, luciferase luminescence; scaled: DMSO wells 0%, SAHA wells 100%; activation, % at 9.1 µM; 3,500 compounds, 41% hits; AID 686939;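 active = activation above the solvent-only control well mean plus 3 SD, averaged across control plates, cut at about 5.2% in these data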
# Numbers stand for hits; i = inactive; nt = not tested or not shown.
SMILES,GAA850 FXN act,Gli-Sufu antag,GalR3 antagonist,COUP-TFII inh,H9c2 protect,SMARCA2 activ,SMARCA2 conf,GAL4-VP16 Luc
CC1(C)CC(=O)C/C(=N\NC(=O)Cc2ccccc2)C1,i,i,i,i,i,10.1,i,i
CSc1nc(C)cc(SCC(=O)Nc2ccc(Cl)cc2Cl)n1,i,i,i,i,i,8.0,i,i
Nc1nc(Sc2ccc([N+](=O)[O-])c3nonc23)c2[nH]cnc2n1,i,i,i,i,i,26,i,i
O=C1CCC(=O)N1c1ccc(-c2nc3ccccc3s2)cc1,i,i,i,i,i,i,nt,nt
COc1ccc(N2CCN(CCNS(=O)(=O)c3ccc(F)cc3)CC2)cc1,nt,nt,nt,i,nt,i,nt,nt
CCOC(=O)c1ccc(-n2c(CN3CCN(CCO)CC3)nc3ccc([N+](=O)[O-])cc3c2=O)cc1,i,i,i,i,i,9.5,9.8,i
CCN1C(=O)[C@H]2[C@@H](c3ccc(-c4ccccc4)cc3)N[C@@](C)(C(=O)OC)[C@H]2C1=O,i,i,i,i,i,i,nt,nt
COC(=O)/C=C1\Nc2ccc(Cl)cc2C(=O)NC1=O,nt,nt,i,i,nt,i,nt,nt
CCNC(=O)C1CCCN(C(=O)c2ccccc2OC(F)(F)F)CC1 (centres undefined),i,nt,i,i,i,i,nt,nt
COc1cccc(NC(=O)c2nn(C)cc2Br)c1,i,i,i,i,i,8.0,i,i
O=C(Nc1cnc2sccn2c1=O)c1ccccc1Cl,i,i,i,i,i,8.0,15.3,11.3
COc1cc(/C=N/NC(=O)c2c(C)nc3ccc(Cl)cn23)cc(OC)c1OC,i,i,i,i,i,i,nt,nt
C[C@@H]1CN([C@@H](C)CO)C(=O)c2cc(Br)cnc2O[C@@H]1CN(C)S(C)(=O)=O,i,nt,i,i,i,i,nt,nt
COc1ccccc1NC(=O)Nc1ccc(N2CCOCC2)cc1,i,i,i,i,i,8.8,8.1,5.6
Cc1ccc(C#N)c(SCC(=O)Nc2nccs2)n1,i,i,i,i,i,14,i,i
O=C(NCCc1ccc(Cl)cc1)C(=O)Nc1cc2c3c(c1)CC(=O)N3CCC2,i,i,i,i,i,i,nt,nt
Cc1cc(C(=O)Nc2ccc(Cl)cc2)n(-c2ccccc2)n1,i,i,i,i,i,i,nt,nt
CCc1ccc(-c2cnc3ccccc3n2)cc1NC(=O)CNC(=O)c1ccccc1,i,i,i,i,i,8.1,i,17.6
O=C(OCCCCSc1nnc(-c2cccc3ccccc23)o1)c1ccc(F)cc1,nt,nt,nt,i,nt,nt,nt,nt
COc1ccc(Br)c(C(=O)Nc2nc3ccccc3[nH]2)c1,i,i,i,i,i,8.8,7.8,i
O=C(O)CCCn1cc(NC(=O)c2ccc(F)cc2)cn1,i,i,i,i,i,i,nt,nt
Cc1ccc(/C=N/NC(=O)c2ccco2)cc1,i,i,i,i,i,8.8,i,10.8
COc1cccc(N=c2oc3ccc(OC)cc3cc2-c2nc3ccccc3[nH]2)c1,i,i,i,i,i,8.3,i,12
COCCN1C(=O)C(=O)/C(=C(/O)c2ccc(S(=O)(=O)N3CCCCC3)cc2)C1c1ccc(OC)cc1 (centres undefined),i,i,i,i,i,i,nt,nt
CCn1c(SCC(=O)Nc2ccc(C(C)C)cc2)nnc1-c1ccc(C(C)(C)C)cc1,nt,nt,nt,i,nt,i,nt,nt
SMILES,GAA850 FXN act,Gli-Sufu antag,GalR3 antagonist,COUP-TFII inh,H9c2 protect,SMARCA2 activ,SMARCA2 conf,GAL4-VP16 Luc
O=C(Nc1nnc(-c2ccc3c(c2)CCCC3)o1)c1ccccc1Cl,i,i,i,i,i,i,nt,nt
COc1cccc(-c2cnc3c(NC(C)=O)cc(-c4cccc(C(=O)NCCN(C)C)c4)cn23)c1,i,nt,i,i,i,11,22,i
COc1cc(/C=C/C(=O)O)cc2c1OCCO2,i,i,i,i,i,8.0,i,i
O=C(Nc1c(Cl)cc2c(c1Cl)Cc1cc([N+](=O)[O-])ccc1-2)C(Cl)Cl,i,i,i,i,i,i,nt,nt
CCN(CC(=O)Nc1c(F)cccc1F)C(=O)CSc1nc(C)cc(C)n1,i,i,i,i,i,i,nt,nt
COc1ccccc1C1CCN(C(=O)c2cccs2)CC1,i,i,i,i,i,i,nt,nt
CN(C)c1ccc(-c2ccc3c(=O)c4ccccc4n(C)c3c2)cn1,i,i,i,i,i,8.5,9.8,11
CCOC(=O)C1CCN(C(=O)C2CCN(S(=O)(=O)c3ccc4c(c3)CC(C)N4C(C)=O)CC2)CC1 (centres undefined),i,i,i,i,i,i,nt,nt
CC(=O)c1cnc2nc(SCc3ccccc3)nn2c1C,i,i,i,i,i,11,i,10
CCNC(=O)c1cc(S(=O)(=O)N2CCSCC2)ccc1OC,i,i,i,i,i,i,nt,nt
O=C(Nc1nc2ccccc2[nH]1)c1ccc(F)cc1,i,i,i,i,i,i,nt,nt
O=C(Cn1nc(-c2cccc(Cl)c2)ccc1=O)NCC1COCCO1 (centres undefined),i,i,i,i,i,i,nt,nt
CC(=O)c1cc(-c2cc(C(F)(F)F)cc(C(F)(F)F)c2)c(=O)n2c1CCC2,nt,nt,nt,i,nt,i,nt,nt
Nc1ncnc2c1ncn2[C@@H]1O[C@H](C(=O)NS(=O)(=O)c2cccc(F)c2)[C@@H](O)[C@H]1O,nt,nt,i,i,i,i,nt,nt
Cc1ccc2[nH]c(=O)c3cc(C(=O)N(C)Cc4ccco4)sc3c2c1,i,i,nt,i,i,8.4,13,i
Cc1ccc(Nc2ncc3c(n2)CC(C)CC3=O)c(C)c1 (centres undefined),i,i,i,i,i,8.2,8.3,i
O=C1c2cccc3c2C2(O)c4c1cccc4C(=O)c1cccc(c12)C3=O,i,nt,i,i,i,8.1,i,i
N#C/C(=C\c1ccc(OC(=O)c2cccs2)cc1)c1nc2ccccc2[nH]1,i,i,i,i,i,13,8.5,6.2
S=C1c2ccccc2CN1c1ccccc1,i,i,i,i,i,10.2,i,i
CCOC(=O)c1ccc(C#Cc2ccc3c(c2)C(C)(C)CCS3)nc1,nt,nt,nt,i,nt,i,nt,nt
Cc1csc(-c2coc3cc(O)cc(C)c3c2=O)n1,i,i,i,i,i,9.0,15,7.5
CC(NC(=O)c1cccc(Cl)c1)C1CC2CCC1C2 (centres undefined),i,i,i,i,i,i,nt,nt
N#Cc1c(N)[nH]c(C(=O)c2ccccc2)c1-c1ccccc1Br,nt,nt,i,i,nt,i,nt,nt
O=C(COC(=O)c1ccc(Cl)nc1)Nc1ccc2c(c1)CCC2,i,i,i,i,i,9.1,i,i
CCCCn1nnnc1C1c2ccccc2OCC(=O)N1Cc1ccc2c(c1)OCO2 (centres undefined),nt,nt,nt,i,nt,i,nt,nt
CN(C)c1ccc(/C=C/C(=O)c2ccccc2)cc1[N+](=O)[O-],i,i,i,i,i,9.3,i,i
